Active and inactive are the calls of the source. How the source made its calls: active means hit-call score of the fitted dose curve at least 0.9, where 1 is the maximum; inactive means score below 0.9.
Each molecule was assayed on Transforming growth factor beta 1 (TGFb1), TGFB1 (gene 7040) (assay: BSK_BE3C_TGFb1: BioMAP Diversity Plus: BE3C Assay for Transforming growth factor beta 1 (TGFb1) Biomarker Activity (AID 2283036)). Conditions: primary human bronchial epithelial cells; actives raise or lower the signal.
Procedure: BSK_BE3C is a cell-based, multiplexed-readout assay that uses bronchial epithelial cell, a human lung primary cell, with measurements taken at 24 hours after chemical dosing in a 96-well plate.BSK_BE3C_TGFb1 is an assay component measured in the BSK_BE3C assay. It measures TGF-b1 antibody related to regulation of gene expression using ELISA technology.Data from the assay component BSK_BE3C_TGFb1 was analyzed into 1 assay endpoint. This assay endpoint, BSK_BE3C_TGFb1, was analyzed with bidirectional fitting relative to DMSO as the negative control and baseline of activity. Using a type of binding reporter, gain or loss-of-signal activity can be used to understand changes in the signaling as they relate to the gene TGFB1. Furthermore, this assay endpoint can be referred to as a primary readout, because this assay has produced multiple assay endpoints where this one serves a signaling function. To generalize the intended target to other relatable targets, this assay endpoint is annotated to the growth factor intended target family, where the subfamily is transforming growth factor beta.
The levels of cell surface (or secreted, indicated by the prefix "s") biomarker endpoints were measured by ELISA. Overt cytotoxicity to cells in confluent adherent cultures (all systems other than the BT system) was assessed by measuring total protein levels using sulforhodamine B (SRB) staining in parallel cultures at the time of biomarker measurements, indicated as SRB endpoints. For proliferation assays for adherent cell types, individual cell types are cultured at sub-confluence and relative cell numbers quantified by SRB staining at time points optimized for each system (48 h: 3C and CASM3C systems; 72 h: BT and HDF3CGF systems; 96 h: SAg system). SRB was performed by staining cells with 0.1% SRB after fixation with 10% TCA and reading wells at 560 nm.Viability and proliferation of PBMC (T cells) was quantified by Alamar Blue reduction for the SAg and BT systems. For PBMC viability (referred to as PBMC Cytotoxicity within the assay endpoint names), cells were plated (75,000/well in a 96-well plate) and then chemical samples added for 1 h before addition of activators, SEB and TSST-1 (20 ng/mL final concentration each). Cells were incubated for 90 h. Then, Alamar Blue (20 uL/well) (Invitrogen, Cat DAL1100) was added for 6 h, and the plates were read with a fluorescence microplate reader at 546/580 nm (excitation/emission). For PBMC proliferation, cells were plated and activated as above but incubated for only 16 h prior to addition of Alamar Blue. Plates were read after 6 h.

outcome, inactive:
C=C(C)C(=O)OCCOCCOCCOCCOC(=O)C(=C)C
C=C(C)C(=O)OCC(CC)(COC(=O)C(=C)C)COC(=O)C(=C)C
COc1cc(Cl)c(OC)cc1N
O=C1c2ccccc2C(=O)c2c(O)ccc(O)c21
C=C(C)[C@H]1CC=C(C)C(=O)C1
O=C1OC[C@H](Cc2cccc(O)c2)[C@H]1Cc1cccc(O)c1
CC(C=O)Cc1ccc(C(C)(C)C)cc1 (centres undefined)
IC(I)I
CN(c1nccc(=O)[nH]1)C1CCN(c2nc3ccccc3n2Cc2ccc(F)cc2)CC1
CCCCCCCCCCCCCCCC(=O)OC/C=C(C)/C=C/C=C(C)/C=C/C1=C(C)CCCC1(C)C
CC(C)(C)CC(C)(C)c1ccc(OCCOCC[N+](C)(C)Cc2ccccc2)cc1
CC(C)(N=C=O)c1cccc(C(C)(C)N=C=O)c1
CS(=O)(=O)c1ccc(C2=C(c3ccccc3)C(=O)OC2)cc1
COc1ccc(OC)c(N=Nc2c(O)ccc3ccccc23)c1
CCCCOC(=O)CCCCCCCC(=O)OCCCC
CCCCCC(C=O)=Cc1ccccc1
CC(=O)c1c(C)c([N+](=O)[O-])c(C(C)(C)C)c([N+](=O)[O-])c1C
Oc1c(Cl)cc(Cl)c(Cl)c1Cc1c(O)c(Cl)cc(Cl)c1Cl
CS(=O)(=O)OCCCCOS(C)(=O)=O
CN(C)C(=S)SC(=S)N(C)C
CSCCC=O
C1=CC2C3C=CC(C3)C2C1 (centres undefined)
Clc1cc(Cl)c(-c2c(Cl)c(Cl)cc(Cl)c2Cl)cc1Cl
COc1ccc(CCN2CCC(Nc3nc4ccccc4n3Cc3ccc(F)cc3)CC2)cc1
CC(=O)Nc1ccc(C(=O)CCl)cc1
CC=Cc1ccc(OCC)c(O)c1
CCN(CC)C(=O)N(CC)CC
c1ccc2cc(Nc3ccc(Nc4ccc5ccccc5c4)cc3)ccc2c1
c1ccc(Oc2ccccc2)cc1
C[C@@H]1CCN(C(=O)[C@H](CCCN=C(N)N)NS(=O)(=O)c2cccc3c2NC[C@H](C)C3)[C@@H](C(=O)O)C1
C=C(C)C(=O)OCCOCCOCCOC(=O)C(=C)C

AC50, active:
CN(C)C(=O)Nc1ccc(Oc2ccc(Cl)cc2)cc1 3.97 µM
CCCCN(CCCC)C(=O)N(CCCC)CCCC 5.38 µM
O=C1OC2(c3ccccc31)c1ccc(O)c(Br)c1Oc1c2ccc(O)c1Br 3.97 µM
CC(=O)C1(C)CC2=C(CCCC2(C)C)CC1C (centres undefined) 12.8 µM
c1ccc(CCc2ccccc2)cc1 27.8 µM
CCC(C)c1cc([N+](=O)[O-])cc([N+](=O)[O-])c1OC(=O)OC(C)C (centres undefined) 13.6 µM
Cc1cc(CCC(=O)OCCOCCOCCOC(=O)CCc2cc(C)c(O)c(C(C)(C)C)c2)cc(C(C)(C)C)c1O 17.8 µM
CC1(C)C2=CCCC(C)(C)[C@]23CC[C@H]1C3 20 µM

Source: PubChem BioAssay (EPA / NIEHS)
